In the library only some 0.77% were active in any assay of this set; here they are far more common.
RE007 growth inh: less growth of the S. pombe RE007 Vpr strain | 360,000 compounds, 0.21% hits | S. pombe RE007 Vpr strain, BacTiter-Glo ATP luminescence, 24 h | Potency, µM (top dose mostly 92.2 µM), usual class: inhibitors; active means well fitted falling curve with a large enough effect; inconclusive means small, poorly fitted or top-dose-only effect; inactive means no such curve, though single readings can be large or run the other way; further: nearly all actives have a fitted effect of over 50% in size
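Fission yeast RE007 carrying one integrated HIV-1 vpr copy, seeded at OD 0.01 in PMG+AL medium with 23 nL pinned compound. Grown 24 h at 30 degrees; viability read by BacTiter-Glo luminescence after 5 min.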
NS1 inh: blocks influenza NS1 protein function | Potency, µM (top dose mostly 46.1 µM) | 270,000 compounds, 0.4% hits | AID 2326; calls by dose curve; further: actives are rising curves; nearly all actives have a fitted effect of over 50% in size
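In this qHTS, NS1 from influenza A is expressed in budding yeast, where it slows growth. Cells are switched from glucose to 2% galactose medium (pH 6.0, -URA), treated with compound, and growth recovery is read at OD600.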
LmPK inh: LmPK (Leishmania mexicana) enzyme inhibition | Q27686 | purified LmPK, Kinase-Glo ATP luminescence, 1 h | Potency, µM (highest dose often 57.5 µM), most hits filed as inhibitors | 290,000 compounds, 0.37% hits | AID 1721
Target sequence (Q27686 whole entry, looked up): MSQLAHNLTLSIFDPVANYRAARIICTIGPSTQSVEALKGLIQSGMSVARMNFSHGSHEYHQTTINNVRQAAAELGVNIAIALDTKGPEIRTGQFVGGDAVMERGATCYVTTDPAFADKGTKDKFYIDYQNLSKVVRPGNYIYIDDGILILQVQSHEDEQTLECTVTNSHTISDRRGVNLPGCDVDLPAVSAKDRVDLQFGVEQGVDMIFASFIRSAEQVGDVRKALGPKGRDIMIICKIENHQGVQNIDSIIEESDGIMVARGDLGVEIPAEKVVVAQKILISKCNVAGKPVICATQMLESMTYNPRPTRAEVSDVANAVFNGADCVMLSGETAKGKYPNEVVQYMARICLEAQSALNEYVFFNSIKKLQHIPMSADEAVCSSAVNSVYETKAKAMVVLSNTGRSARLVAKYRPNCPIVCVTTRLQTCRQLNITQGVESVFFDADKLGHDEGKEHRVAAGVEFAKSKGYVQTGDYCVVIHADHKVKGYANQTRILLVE
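Pyruvate kinase activity monitored as ATP production (luciferase luminescence). Conditions: 0.1 nM enzyme, 0.5 mM PEP, 0.1 mM ADP, 1 h, RT; normalized against uninhibited and no-enzyme wells.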
Tb PYK inh: blocks Trypanosoma brucei pyruvate kinase; Potency, µM (series often up to 76.8 µM), actives largely listed as inhibitors; 410,000 compounds, 0.12% hits; Q57TT1; TbPYK enzyme, Kinase-Glo Plus ATP luminescence, 45 min; further: nearly all actives have a fitted effect of over 50% in size
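Glycolytic pyruvate kinase of T. brucei was incubated with substrate, test compound and 130 uM ADP for 45 minutes at room temperature. Luminescent Kinase-Glo Plus signal was measured after 10 minutes.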
A number is an active result; n = inactive; u = inconclusive; x = no result shown; [ ] = dose if it differs, or a comment. Unless noted, the call rests on the fitted dose curve; in most records, active means well fitted curve in the direction sought with a large enough effect; inconclusive means small, poorly fitted or top-dose-only effect, or another doubt; inactive means no such curve, though single readings can be large; an effect the other way counts as inactive or inconclusive.

SMILES	RE007 growth inh	NS1 inh	LmPK inh	Tb PYK inh
O=C1C(Cl)=C(Nc2ccc3cn[nH]c3c2)C(=O)c2ccccc21	31.6µM	n	u	n
Cc1ccc(S(=O)(=O)OC2CCN(C)CC2)cc1	x	n	x	x
COc1ccc(OC)c2[nH]c(=O)c(CCNS(=O)(=O)c3ccc(Cl)cc3)cc12	n	n	n	n
O=S(=O)(c1ccc(=S)[nH]c1)N1CCOCC1	n	x	x	7.9µM
Cc1cc(C)cc(N2C(=O)NC(=O)/C(=C\c3cccn3-c3ccccc3)C2=O)c1	n	n	n	n
O=C(O)CCSC1=NCCN1	x	n	x	x
C[C@H]1Cc2c(-c3ccccc3)nc3c(c2CO1)CN(C(=O)C1CCCCC1)CC3	x	x	n[11.5 µM]	x
CSc1cccc(NC(=O)Cc2ccccc2[N+](=O)[O-])c1	n	n	n	n
CC(C)Cn1c(Cc2ccccc2)n[nH]c1=S	n	u	11.2µM	u
CSc1ccc(/C=N/NC(=O)c2cccc(O)c2)cc1	n	n	8.9µM	n
O=C(/C=C/c1ccc(O)c(O)c1)O[C@H](Cc1ccc(O)c(O)c1)C(=O)O	x	5.62µM	n	x
CC1(C)O[C@@H]2C[C@H]3[C@H]4C[C@H](F)C5=CC(=O)C=C[C@@]5(C)[C@@H]4[C@H](O)C[C@]3(C)[C@]2(C(=O)CO)O1	x	x	x	n
COc1cccc(N=CC2=C(O)CCCC2=O)c1	39.8µM	x	n	n
CCSC1(SCC)N=C(N)C2(C#N)C(c3ccccc3)NC3=C(CCC3)C12C#N (stereo not drawn)	u	n	n	n
Cc1ccc(O)c(NC2=C(Cl)C(=O)N(Cc3ccccc3)C2=O)c1	n	n	n	35.5µM
CC(C)(C)c1ccc(-c2nc3cc(N)ccc3o2)cc1	n	n	n	n
Cc1ccc(C)c(Cn2c(SCC(=O)NCc3ccccc3)nc3ccccc32)c1	x	x	x	n
COc1cccc(/C=N/n2c(C3CCCCC3)n[nH]c2=S)c1OC	n	n	n	5.62µM
O=C(O)c1ccc(N/N=C/c2ccncc2)cc1	n	n	n	n
CCOc1ccc(N=Cc2c(C)[nH]n(-c3nc4ccccc4[nH]3)c2=O)cc1	3.98µM	n	22.4µM	u
CCOC(=O)C1CCCN(C2CC(=O)N(c3ccc(C(C)C)cc3)C2=O)C1 (stereo not drawn)	35µM	n	n	n
O=C(COc1ccccc1)Nc1nccs1	n	n	14.1µM	n
CCOC(=O)C1CCCN(C2CC(=O)N(c3ccc(N4C(=O)CC(N5CCCC(C(=O)OCC)C5)C4=O)cc3)C2=O)C1 (stereo not drawn)	n	n	n	n
CC(C)NC(=O)N1CCCC2(CCN(C(=O)c3csnn3)CC2)C1	x	x	x	n
Cc1cc(OCC(=O)Nc2ccc(-c3nc4cc(Cl)ccc4o3)cc2)cc(C)c1Cl	x	x	x	n
SMILES	RE007 growth inh	NS1 inh	LmPK inh	Tb PYK inh
CN(C)c1ccc(/C=N/NC(=O)C2COc3ccccc3O2)o1 (stereo not drawn)	n	n	n	28µM
C=CCn1c(-c2ccccc2)c[nH]c1=S	n	u	12.6µM	u
COc1ccc(OC)c(NC(=O)CSc2nc(O)cc(=O)n2CC(C)C)c1	n	x	x	n
CC12CC3(C)CC(C)(C1)CC(NC(=O)N1CCCC1)(C2)C3	3.5µM	n	n	n
CCCCCCC(=O)N(O)C1CC(=O)N(Cc2ccccc2)C1=O (stereo not drawn)	n	n	n	n
COc1ccc(OC)c(-n2c(-c3cccc(S(=O)(=O)N(C)C)c3)n[nH]c2=S)c1	n	x	u	n
O=[N+]([O-])c1cc2no[n+]([O-])c2cc1N1CCCCC1	u	x	x	14µM
CC(C)(C)c1cc(-c2n[nH]c(=S)n2-c2ccc(Cl)cc2)n[nH]1	n	n	12.6µM	u
CC(C)C(Cl)=NOC(=O)Nc1ccc(S(N)(=O)=O)cc1	16µM	x	x	n
COC(=O)CN(C)C1CC(=O)N(c2ccc(Cl)cc2)C1=O (stereo not drawn)	16µM	n	n	n
COc1cccc(-n2c(-c3ccc4[nH]c(C)c(C)c4c3)n[nH]c2=S)c1	n	n	n	7.94µM
Cc1ccccc1NC(=O)CSc1nc(=O)n(CCN2CCOCC2)c2c1CCC2	x	x	x	n
Cc1ccc(/C=C2\C(=O)NC(=S)N(c3ccccc3F)C2=O)s1	n	n	n	31.6µM
Oc1ccc2ccccc2c1CN(Cc1c(O)ccc2ccccc12)C1CCCCC1	x	n	x	x
COc1ccc(OC)c2sc(N3CCc4ccccc4C3)nc12	n	x	n	n

Screening data as filed in PubChem BioAssay.
